Molecules are shown by their SMILES. Where “and” joins values, the source holds several entries; their conditions need not be identical. Equal entries are not always repeated. Records with an inconclusive call do not appear. Some structures have more than one record in an assay (separate samples or runs), and their calls can disagree. Calls of active or inactive are those of the source. Unless noted, calls come from the whole dose curve; as a rule, active = well fitted curve in the direction sought with a large enough effect in the repeat runs; inconclusive = weak or mixed curves; inactive = no such curve, though single readings can be large; an effect the other way counts as inactive or inconclusive.

Assay [1] in a line: qHTS assay to identify small molecule antagonists of the estrogen related receptor (ERR) signaling pathway from Tox21 library - cell viability counter screen (AID 1224834). Note: nearly all actives have a fitted effect of over 30% in size. Note: potency is the fitted concentration of half-maximal effect. In a few lines: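 Seeded ERR cells were rested 6 h at 37 C/5% CO2 before compounds, positive and negative controls or DMSO were added. Incubation continued for 17.5 h, and viability was then quantified by CellTiter-Fluor fluorescence.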
For orientation: In qHTS, concentration-response curves come from the screen itself.

The target in assay [2] is Luciferin 4-monooxygenase (Photinus pyralis) (UniProt P08659). Description: qHTS assay to identify small molecule inhibitors of firefly luciferase (AID 1224835). Note: nearly all actives have a fitted effect of over 25% in size. Note: potency is the fitted concentration of half-maximal effect. In a few lines:
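Biochemical qHTS: compounds run as interplate titrations against purified firefly enzyme, with D-luciferin and ATP each at its KM concentration. Light output recorded by CCD imaging.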

Assay [3] in a line: qHTS assay to identify small molecule agonists of the constitutive androstane receptor (CAR) signaling pathway - cell viability counter screen (AID 1224836). Note: nearly all actives have a fitted effect of over 45% in size. Note: potency is the fitted concentration of half-maximal effect. In a few lines: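 23 h treatment, 37 C, 5% CO2. Cell line: HepG2 stably expressing hCAR with a CYP2B6-2.2kb construct. Co-treatment: PK11195, 0.75 uM final. Read-out: CellTiter-Fluor fluorescence intensity.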
Assay [4] in a line: qHTS assay to identify small molecule antagonists of the constitutive androstane receptor (CAR) signaling pathway - cell viability counter screen (AID 1224837). Note: nearly all actives have a fitted effect of over 45% in size. Note: potency is the fitted concentration of half-maximal effect. The essentials:
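To flag cytotoxic false antagonists, HepG2 hCAR/CYP2B6-2.2kb cells were treated 23 hr with 15-concentration compound series and 50 nM CITCO at 37 C/5% CO2; CellTiter-Fluor fluorescence was the measured end point.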

Assay [5] concerns the target Nuclear receptor subfamily 1 group I member 3 (Homo sapiens) (UniProt Q14994). Description: qHTS assay to identify small molecule antagonists of the constitutive androstane receptor (CAR) signaling pathway (AID 1224838).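 Note: HepG2 cells stably expressing hCAR with CYP2B6 luciferase reporter stimulated by CITCO; nearly all actives have a fitted effect of over 40% in size.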 Note: potency is the fitted concentration of half-maximal effect. The essentials:
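Human hepatoma HepG2 cells expressing hCAR and a CYP2B6 promoter (2.2 kb) luciferase construct; compound titration (15 points) with 50 nM CITCO final, 24 h at 37 C/5% CO2; luminescence via ONE-Glo after 30 min at room temperature.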

Assay [6] has the same target. Description: qHTS assay to identify small molecule agonists of the constitutive androstane receptor (CAR) signaling pathway (AID 1224839). Note: nearly all actives have a fitted effect of over 15% in size. Note: potency is the fitted concentration of half-maximal effect. In a few lines: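 Compounds tested at 15 concentrations on HepG2 cells stably harbouring hCAR and CYP2B6-2.2kb reporter constructs, co-treated with PK11195 (0.75 uM final), 24 h at 37 C; luminescent reporter signal quantified.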

Assay [7] can be described thus: qHTS assay to identify small molecule antagonists of the estrogen related receptor signaling pathway with the pleiotropic PPARgamma coactivator (PGC) from Tox21 10K library - cell viability counter screen (AID 1224840; active = well fitted cell-killing curve with a large enough effect in the repeat runs, not every such curve was filed as active; note: nearly all actives have a fitted effect of over 40% in size). The essentials: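 Seeded PGC/ERR cells (2,000/well, 6 h, 37 C/5% CO2) get compound by pin tool; 17.5 h incubation at 37 C; CellTiter-Fluor added, 30 min, fluorescence measured.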

The nature of assay [8]: qHTS assay to identify small molecule antagonists of the estrogen related receptor signaling pathway with the pleiotropic PPARgamma coactivator (PGC) from Tox21 10K library (AID 1224841; call rule not given here; note: actives are mostly falling curves and most rising ones were filed inactive; nearly all actives have a fitted effect of over 50% in size; note: potency is the fitted concentration of half-maximal effect). In a few lines: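 Test chemicals dissolved in DMSO were applied to pre-incubated (6 h) PGC/ERR cells at 2,000 cells/well for an 18 h, 37 C treatment; reporter luminescence was then read using One-Glo.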

A short description of assay [9]: qHTS assay to identify small molecule agonists of the estrogen related receptor signaling pathway with the pleiotropic PPARgamma coactivator (PGC) from Tox21 10K library (AID 1224842). Note: nearly all actives have a fitted effect of over 15% in size. In a few lines: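 PGC/ERR reporter cell line, 2,000 cells per well, incubated 6 h at 37 C before 23 nL compound in DMSO was added. After 18 h at 37 C, One-Glo luminescence read following 30 min at room temperature.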

In assay [10] the target is Thyrotropin receptor (Homo sapiens) (UniProt P16473). Description: qHTS assay to identify small molecule agonists of the thyroid stimulating hormone receptor (TSHR) signaling pathway (AID 1224843; calls by dose curve; note: nearly all actives have a fitted effect of over 45% in size; note: potency is the fitted concentration of half-maximal effect). In a few lines:
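Agonist-mode screen: TSHR HEK293 cells received test chemicals for half an hour at room temperature, then HTRF cAMP detection reagents for one hour prior to fluorescence measurement. Each chemical ran as a 15-concentration series, triplicated.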

Nuclear receptor subfamily 1 group I member 3 (Homo sapiens), sequence (Q14994 whole entry, looked up): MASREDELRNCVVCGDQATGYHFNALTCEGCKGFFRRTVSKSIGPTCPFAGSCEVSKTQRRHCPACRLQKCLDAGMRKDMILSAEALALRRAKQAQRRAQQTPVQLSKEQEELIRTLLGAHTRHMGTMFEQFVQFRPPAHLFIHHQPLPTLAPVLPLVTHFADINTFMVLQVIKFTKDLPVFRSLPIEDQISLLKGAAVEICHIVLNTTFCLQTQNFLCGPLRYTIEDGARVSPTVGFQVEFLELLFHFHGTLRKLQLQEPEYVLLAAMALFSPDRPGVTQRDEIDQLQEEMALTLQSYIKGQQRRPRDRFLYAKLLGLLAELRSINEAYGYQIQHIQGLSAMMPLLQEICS
Thyrotropin receptor (Homo sapiens), sequence (P16473 whole entry, looked up): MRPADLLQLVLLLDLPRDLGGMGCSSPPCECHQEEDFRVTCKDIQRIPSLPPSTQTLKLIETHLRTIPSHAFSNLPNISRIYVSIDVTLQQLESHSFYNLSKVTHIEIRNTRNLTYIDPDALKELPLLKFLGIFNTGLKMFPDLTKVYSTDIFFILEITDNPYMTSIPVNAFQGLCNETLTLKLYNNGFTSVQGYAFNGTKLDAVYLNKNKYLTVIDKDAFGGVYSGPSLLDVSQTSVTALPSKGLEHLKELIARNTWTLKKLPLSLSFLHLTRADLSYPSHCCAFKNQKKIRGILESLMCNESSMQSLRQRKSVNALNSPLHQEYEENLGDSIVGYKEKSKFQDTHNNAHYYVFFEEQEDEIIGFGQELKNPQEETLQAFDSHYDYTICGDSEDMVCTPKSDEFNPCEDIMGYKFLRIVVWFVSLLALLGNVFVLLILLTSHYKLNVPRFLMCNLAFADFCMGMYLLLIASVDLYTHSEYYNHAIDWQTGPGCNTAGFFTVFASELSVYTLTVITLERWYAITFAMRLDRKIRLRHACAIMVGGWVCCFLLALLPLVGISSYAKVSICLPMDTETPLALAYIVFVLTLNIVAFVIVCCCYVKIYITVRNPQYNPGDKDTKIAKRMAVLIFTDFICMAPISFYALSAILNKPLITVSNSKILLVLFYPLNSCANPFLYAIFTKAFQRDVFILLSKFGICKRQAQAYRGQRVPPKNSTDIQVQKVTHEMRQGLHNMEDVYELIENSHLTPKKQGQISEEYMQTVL
Luciferin 4-monooxygenase (Photinus pyralis), sequence (P08659 whole entry, looked up): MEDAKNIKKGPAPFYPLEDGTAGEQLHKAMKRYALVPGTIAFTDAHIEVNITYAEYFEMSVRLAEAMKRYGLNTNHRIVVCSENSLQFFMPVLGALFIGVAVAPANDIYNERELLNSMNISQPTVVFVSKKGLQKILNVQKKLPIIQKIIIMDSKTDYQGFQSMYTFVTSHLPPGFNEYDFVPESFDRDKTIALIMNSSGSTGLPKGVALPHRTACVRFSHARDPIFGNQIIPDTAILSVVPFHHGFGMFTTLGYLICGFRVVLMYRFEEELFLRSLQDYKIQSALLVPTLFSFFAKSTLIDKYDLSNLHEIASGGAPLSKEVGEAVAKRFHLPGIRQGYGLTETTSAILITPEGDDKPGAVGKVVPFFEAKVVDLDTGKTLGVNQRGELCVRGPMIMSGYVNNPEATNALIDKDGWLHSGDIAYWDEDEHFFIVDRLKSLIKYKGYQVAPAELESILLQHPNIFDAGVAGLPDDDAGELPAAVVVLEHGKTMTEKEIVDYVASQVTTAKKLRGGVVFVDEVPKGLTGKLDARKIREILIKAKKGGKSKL

For `C=C(C)C(=O)OCC1CO1` (stereo unspecified), the Potency result in [1], in assay [2], in assay [3], in assay [4], in [5] and in assay [6] was “inactive” throughout. The Potency result in [7], in assay [8], in [9] and in [10] was “inactive” throughout.

As for `CCCCCCCCC(=O)NCc1ccc(O)c(OC)c1`, the Potency result in assay [1], in assay [2], in assay [3], in assay [4], in assay [5] and in assay [6] was “inactive” in each case. In addition, the Potency result in assay [7] and in [10] was “inactive” throughout.

Take `COc1ccc(C=O)cc1`: the Potency entry in assay [1], in [2], in assay [3], in [4], in assay [5] and in assay [6] was “inactive” in each case. Also, the Potency result in [7] and in assay [10] was “inactive” throughout.

For `N#Cc1cc(Br)c(O)c(Br)c1`, the Potency result in assay [1], in [2], in assay [3], in [4], in [5] and in assay [6] was “inactive” throughout. The Potency result in [7], in assay [9] and in [10] was “inactive” each time. In [8], the Potency is 54.4 µM (active) and 41.7 µM (active).

With `Cc1cc(Cl)ccc1OCCCC(=O)O`, the Potency result in assay [1], in assay [3], in [4], in assay [5], in assay [6] and in assay [7] was “inactive” each time. For the same molecule, the Potency result in assay [10] was “inactive”. In assay [2], the Potency is 73.8 µM (active).

As for `CCC(C)c1ccc(O)cc1` (stereo unspecified), the Potency result in assay [1], in assay [3], in assay [4], in assay [5], in [6] and in [7] was “inactive” throughout. The Potency entry in assay [8] and in assay [9] was “inactive” each time. The Potency in assay [2] is 71.6 µM (active).

For the molecule `CC(C)Oc1cc(-n2nc(C(C)(C)C)oc2=O)c(Cl)cc1Cl`, the Potency result in assay [1], in assay [2], in [3], in assay [4], in assay [5] and in assay [7] was “inactive” throughout. The Potency entry in [10] was “inactive”. For the same molecule, the Potency in [6] is 60.3 µM (active) and 61.1 µM (active).

For the molecule `CC(C)=CC1C(C(=O)OCc2coc(Cc3ccccc3)c2)C1(C)C` (stereo unspecified), the Potency entry in [1], in assay [2], in assay [3], in assay [4], in assay [5] and in assay [7] was “inactive” in each case. Also, in [6], the Potency was 34.4 µM (active) and 27.3 µM (active).

Take `CC(C)(OOC(C)(C)c1ccccc1)c1ccccc1`: the Potency entry in assay [1], in assay [2], in assay [3], in [4], in assay [5] and in assay [7] was “inactive” in each case. For the same molecule, the Potency entry in assay [8], in assay [9] and in assay [10] was “inactive” throughout. In addition, in assay [6], the Potency is 24 µM (active) and 8.63 µM (active).

As to `c1ccc(N=Nc2ccccc2)cc1`, the Potency result in assay [1], in assay [3], in assay [4], in assay [5], in [6] and in assay [7] was “inactive” in each case. Further, the Potency result in [8], in assay [9] and in assay [10] was “inactive” throughout. For the same molecule, in assay [2], the Potency is 18.2 µM (active) and 22.4 µM (active).

For `Oc1ccc(-c2ccccc2)cc1`, the Potency result in assay [1], in assay [3], in [4], in assay [5], in assay [7] and in assay [8] was “inactive” throughout. In addition, the Potency entry in [9] and in [10] was “inactive” each time. The Potency is 39.4 µM (active) and 39.9 µM (active) in [2]; 53.8 µM (active) and 54.5 µM (active) in assay [6].

As to `O=[N+]([O-])c1cccc2ccccc12`, the Potency entry in [1], in assay [2], in [3], in assay [4], in [5] and in [6] was “inactive” each time. The Potency entry in assay [7], in assay [8], in [9] and in assay [10] was “inactive” in each case.

For the molecule `C=C(C)[C@H]1Cc2c(ccc3c2O[C@@H]2COc4cc(OC)c(OC)cc4[C@@H]2C3=O)O1`, the Potency is 8.75 µM (active) and 8.63 µM (active) and 376 nM (active) in [1]; 875 nM (active) and 1.54 µM (active) and 668 nM (active) in [3]; 1.96 µM (active) and 770 nM (active) and 531 nM (active) in assay [4]; 3.48 µM (active) and 19.3 µM (active) and 3.35 µM (active) in [5]; 34.8 nM (active) and 4.9 nM (active) in assay [8]; 24.7 µM (active) and 17.2 µM (active) and 26.6 µM (active) in assay [10]. Also, the Potency result in [2], in assay [6], in assay [7] and in [9] was “inactive” in each case.

`C[C@]12CCC(=O)C(O)=C1CC[C@@H]1[C@@H]2CC[C@]2(C)C(=O)CC[C@@H]12`: the Potency result in assay [1], in assay [2], in [3], in assay [4], in assay [5] and in assay [6] was “inactive” each time. Also, the Potency result in assay [7], in assay [8] and in assay [9] was “inactive” throughout.

In the case of `CCC(CC)Nc1c([N+](=O)[O-])cc(C)c(C)c1[N+](=O)[O-]`, the Potency entry in [1], in [2], in assay [3], in assay [4], in [5] and in assay [7] was “inactive” each time. The Potency result in assay [8], in assay [9] and in [10] was “inactive” in each case. In addition, the Potency in assay [6] was 49.2 µM (active) and 24.3 µM (active).

Take `CCCCOCCOP(=O)(OCCOCCCC)OCCOCCCC`: the Potency entry in assay [1], in [2], in assay [3], in assay [4], in [5] and in assay [6] was “inactive” throughout. Further, the Potency result in [7] was “inactive”.

As for `Nc1ccc(Cl)c(Cl)c1`, the Potency result in [1], in assay [2], in assay [3], in assay [4], in assay [5] and in [6] was “inactive” each time. The Potency entry in assay [7], in assay [8], in [9] and in assay [10] was “inactive” in each case.

As for `CCOC(=O)C(C)OC(=O)c1cc(Oc2ccc(C(F)(F)F)cc2Cl)ccc1[N+](=O)[O-]` (stereo unspecified), the Potency entry in [1], in assay [2], in [3], in assay [4], in assay [5] and in [7] was “inactive” throughout. In addition, the Potency entry in assay [9] is “inactive”. The Potency in assay [6] is 54.2 µM (active) and inactive; in assay [8], 24.2 µM (active).

`NCc1cccnc1`: the Potency result in assay [1], in assay [2], in [3], in assay [4], in assay [5] and in assay [6] was “inactive” throughout. Also, the Potency result in [7], in assay [8], in assay [9] and in assay [10] was “inactive” throughout.

Take `CC(O)CCO` (stereo unspecified): the Potency result in assay [1], in assay [2], in assay [3], in assay [4], in assay [5] and in assay [6] was “inactive” throughout. Further, the Potency result in assay [7] and in assay [10] was “inactive” each time.

(Values after PubChem BioAssay (Tox21).)
